Tests used:
Assay in all cases: PBM binding z-score (relative to random genomic background probes); higher = stronger binding; sequences stand for … in GC…GCGATTGACAGCGTAGAATGAAGG
[1] = test system: PPARg:RXRa DBDmut IVT, anti-RXR (DBD mutation: RXRa K156A/R161A, NR concentration 270 nM, RXRa partner concentration 90 nM)
Summary of the method: (§1)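 Custom Agilent 4×180K protein-binding microarrays carried double-stranded probes. Their 34-nt variable regions held direct-repeat seeds, single-nucleotide variants, half-site ablations and random human genomic background sequences. Arrays were incubated 1 h with ligand-free nuclear receptor dimers in PBS pH 7.4, 2% milk, 0.02% Triton X-100, 1 mM DTT, 0.2 mg/mL BSA and 0.4 mg/ml salmon testes DNA. Antibodies against each partner (one per run) detected binding, and scanned fluorescence was regression-normalized. Binding z-scores use random background probes as reference.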

[2] = test system: PPARg:RXRa IVT, anti-PPARg (NR concentration 270 nM, RXRa partner concentration 90 nM)
Summary of the method: as §1

[3] = test system: PPARg DBDmut:RXRa IVT, anti-PPARg (DBD mutation: PPARg1 K132A/R137A, NR concentration 270 nM, RXRa partner concentration 90 nM)
Summary of the method: as §1

[4] = test system: PPARg DBDmut IVT, anti-PPARg (DBD mutation: PPARg1 K132A/R137A, NR concentration 270 nM)
Summary of the method: as §1

[5] = test system: PPARg homodimer (NR concentration 180 nM)
Summary of the method: as §1

[6] = test system: PXR:RXRa (NR concentration 270 nM, RXRa partner concentration 90 nM)
Summary of the method: as §1

[7] = test system: PXR homodimer (NR concentration 270 nM)
Summary of the method: as §1

[8] = test system: RARa:RXR (NR concentration 270 nM, RXRa partner concentration 90 nM)
Summary of the method: as §1

[9] = test system: RARa homodimer (NR concentration 270 nM)
Summary of the method: as §1

[10] = test system: RARb:RXRa (NR concentration 270 nM, RXRa partner concentration 90 nM)
Summary of the method: as §1

[11] = test system: RARb homodimer (NR concentration 270 nM)
Summary of the method: as §1

[12] = test system: RARg:RXRa (NR concentration 270 nM, RXRa partner concentration 90 nM)
Summary of the method: as §1

[13] = test system: RARg homodimer (NR concentration 270 nM)
Summary of the method: as §1

[14] = test system: RXRa DBDmut IVT, anti-RXR (DBD mutation: RXRa K156A/R161A, NR concentration 90 nM)
Summary of the method: as §1

[15] = test system: RXRa homodimer (NR concentration 180 nM)
Summary of the method: as §1

[16] = test system: THRa:RXRa (NR concentration 90 nM, RXRa partner concentration 90 nM)
Summary of the method: as §1

[17] = test system: THRa homodimer (NR concentration 90 nM)
Summary of the method: as §1

[18] = test system: VDR homodimer (NR concentration 270 nM)
Summary of the method: as §1

Sequence	PBM binding z-score [1]	PBM binding z-score [2]	PBM binding z-score [3]	PBM binding z-score [4]	PBM binding z-score [5]	PBM binding z-score [6]	PBM binding z-score [7]	PBM binding z-score [8]	PBM binding z-score [9]	PBM binding z-score [10]	PBM binding z-score [11]	PBM binding z-score [12]	PBM binding z-score [13]	PBM binding z-score [14]	PBM binding z-score [15]	PBM binding z-score [16]	PBM binding z-score [17]	PBM binding z-score [18]
CCTACTGGGCCAGAGGTCATTGATTCCAATGCTC	3.69	4.99	0.0395	-0.7	2.97	4.8	1.58	4.62	0.505	3.63	4.02	4.51	3.89	1.52	4.88	3.22	1.09	3.61
CCGAGTAGGTTATGGGGCATTTAGGCAACGGTGA	3.07	3.53	-0.425	-0.513	2.12	-0.00225	-0.192	0.292	0.0296	0.919	0.777	0.488	0.435	0.127	0.632	0.429	0.289	-0.135
CCTACTCGGCCATCAGGTCATTGATATCAACGTT	2.58	2.67	0.141	-0.00439	2.27	2.02	1.21	2.36	1.12	2.29	3.21	2.43	2.51	1.21	1.33	3.16	3.66	2.42
CATACTGGGCCATTCAGAGGTCATTGATCATATG	3.86	3.89	1.19	0.509	2.57	4.82	2.58	4.36	0.758	3.14	4.15	4.52	3.48	1.39	3.85	3.21	1.4	3.67
CCTGCTAGGTCAATGGTCCGCTAAAGCAGCTCGC	4.03	3.49	-0.758	-0.248	0.967	0.521	-0.206	1.27	-0.566	3.68	2.71	3.34	3.91	1.71	1.57	2.19	0.549	-0.203
CCTTCTAGGTCATGGTCAGCTAATCTACAGTATG	7.22	6.72	1.58	1.21	2.24	1.7	0.327	2.63	1.36	4.08	3.46	4.02	5.08	2.02	3.37	3.45	2.5	0.794
CCTTACGGGTCAAGAGGTTATAGCACGACGAGCG	2.73	3.77	0.866	0.102	2.77	3.63	0.116	5.26	0.579	4.3	3.87	6.11	4.75	0.748	6.11	2.92	0.0618	1.17
CCGAGTAGGTTAAGGGGCATTCAGGCAACGGTGA	3.63	4.08	-0.405	-0.995	0.976	0.49	0.0402	1.39	0.293	1.51	1.56	1.08	0.926	0.277	1.43	1.32	0.369	0.685
CCTCCGAGGACAACAGGAGGTCAGAGCTGCCAGA	-0.0648	0.335	-1.15	-1.76	1.29	2.17	0.291	2.7	-0.117	2.88	3.75	3.41	3.21	0.726	2.02	3.58	2.36	1.61
ACTAGCAGGCCAACTTTGGGTCACTCAAACAAAG	1.25	1.4	0.153	-0.0474	0.721	0.676	-0.281	1.52	-0.417	1.74	2.34	2.46	1.61	-0.27	0.885	2.62	1.19	0.371
CCTATTAGTTGACCATAAGGGAAACCGAAGCTCG	0.672	0.217	0.925	1.02	2.22	0.326	0.761	0.517	2.53	0.497	0.512	0.264	0.552	0.71	0.398	0.545	0.494	0.692
CCGACTGGGGCAAGGTTTCCATAACGCACAGCCA	2.98	3.2	-0.0108	-1.24	0.216	-0.725	-0.351	-0.351	-0.575	0.592	0.28	0.112	0.326	-0.561	-0.0639	-0.0993	-0.3	-0.47
TCATATAGCTAAAGGTGAAAGTCGAACGATATGA	1.54	1.41	0.485	1.01	0.548	0.662	0.459	1.51	0.712	1.62	1.14	1.43	0.944	0.443	1.84	1.18	-0.427	-0.396
CAAACTAGGTCACCGGAAGATCAAAGTCCGCATG	8.57	9.02	7.41	5.5	6.16	2.27	0.35	3.33	1.83	4.28	3.35	4.78	5.35	1.93	3.67	3.63	1.81	0.906
